In PubChem BioAssay (NCI) one finds growth inhibition data, which are given here for 38 compounds.

Compounds without any hit were thinned out: in the full panel of roughly 79,000, 15% have a hit. A number with no mark means an inactive call. No stated cut-off is given here; in the data, active means growth inhibition above about 70%; inactive means the rest.

The first assay can be described thus: NCI Yeast Anticancer Drug Screen. Data for the cln2 rad14 strain (AID 165).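 Further: 0% = growth equal to vehicle treated cultures.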 As to conditions: S. cerevisiae cln2 rad14 strain, at 50.0 µM, hits give high values. In outline:
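Growth inhibition, relative to vehicle-treated controls, is the read-out. The test organism is a yeast strain with defined genetic alterations, cln2 rad14.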
For `C=CC[N+](C)(C)C`, the growth inhibition is 7.7%.
Same read-out and setting: as for `C/C(=N\NC(=O)c1ccccc1N)c1ccccc1O`, the figure is 4.5%; as for `O=C(NCCNC(=O)c1ccc(Cl)cc1Cl)c1ccc(Cl)cc1Cl`, -42.2%; as for `CCOC(=O)CCCC(=O)OCC`, 7.7%.
On the same count and under the same terms, with `Cc1ccccc1C1N=C2Oc3ccccc3C=C2C(=O)N1` (stereo unspecified) the figure was -9.55%; with `O=C(O)C(O)c1ccccc1` (stereo unspecified), -48%; with `CN(C)/N=C/c1ccccc1O`, -6.85%.
On the same count and under the same terms, as for `O=c1cc2oc3cc(O)c(O)cc3c(-c3ccccc3O)c-2cc1O`, the figure is 32.3%; as for `Oc1ccccc1O`, -11.7%.
As to `Cc1ccc(C(O)C2CC2)cc1` (stereo unspecified), the growth inhibition is 11.4%.
The same measure, in the same setting: with `CSC[C@H](NC(=O)COc1cccc2cnccc12)C(=O)NC(Cc1ccccc1)C(O)C(=O)N1CSC[C@H]1C(=O)NC(C)(C)C` (stereo partly specified) the figure was 17.6%.
As to `Cc1ccc(C)n1-c1ccsc1C(=O)NNC(=O)C(Cl)Cl`, the growth inhibition was 21.1%.
Regarding `O=S(=O)(O)c1ccc(O)c2ccccc12`, the growth inhibition was -30.1%.
Same read-out and setting: as for `Cc1cc(C)c(CC(=O)O)c(C)c1`, the figure is 12.3%; as for `CC1Cc2ccccc2O1` (stereo unspecified), -2.35%.
Same read-out and setting: as for `O=[N+]([O-])c1ccccc1N=Nc1ccc(O)cc1O`, the figure is -23.4%; as for `CC(=O)c1ccc(C)c(N)c1`, -0.6%.
Consider `CCCCNC(=O)C(=O)NCCCC`, for which the growth inhibition was 28.6%.
For the compound `CCOC(=O)c1[nH]c(C)c(C(=O)O)c1C`, the growth inhibition was -24.9%.
On the same count and under the same terms, with `Cn1cnc2nc(Cl)nc(Cl)c21` the figure was -0.05%; with `CC(=O)c1ccc2c(ccc3ccccc32)c1`, -14.6%.
The same measure, in the same setting: as for `O=c1[nH][nH]c(=O)c2cc([N+](=O)[O-])ccc12`, the figure is -67.7%; as for `C=C1CC/C=C(\C)C(=O)C[C@@H]2[C@@H]1CC2(C)C`, 18.6%.
Still for that read-out and setting: with `COS(=O)(=O)c1ccc(Br)cc1` the figure was -60.8%.
For the compound `S=c1sc2ccccc2n1CN1CCCCC1`, the growth inhibition is 10.6%.
On to `O=c1[nH]nc(SC2CCCCC2)c(=O)[nH]1`, for which the growth inhibition was -5.4%.
Still for that read-out and setting: with `O=c1cc(-c2ccccc2)oc2c1ccc1ccccc12` the figure was -90.3%.
`COc1cc(C2NC(=O)C(C#N)=C(Nc3cccc(C)c3)S2)ccc1O` (stereo unspecified): the growth inhibition is 1%.
As to `CCCCNC1(C#N)CCN(Cc2ccccc2)CC1`, the growth inhibition is 6.75%.
For the compound `O=C(Cc1nc2ccc([N+](=O)[O-])cc2nc1CC(=O)c1cccnc1)c1cccnc1`, the growth inhibition is 15.2%.
On to `O=C1C=C(O)C(=O)C=C1O`, for which the growth inhibition is 0.4%.
Still for that read-out and setting: with `O=C(CS)Nc1ccc2ccccc2c1` the figure was -36.9%.
Still for that read-out and setting: as for `COC(=O)c1[nH]c(=O)c(C#N)c(C(=O)OC)c1C(=O)c1ccccc1`, the figure is 19.2%; as for `CCCC(C)OCC(=O)O` (stereo unspecified), 4.35%; as for `CN(C)c1ccc2nc3ccc(=N)cc-3sc2c1`, 7.45%.
On the same count and under the same terms, with `CCOC(=O)C(CCC(C)C)C(=O)OCC` the figure was -53.4%; with `COC(=O)/C=C1\Sc2cc(F)ccc2NC1=O`, -44.2%.
As for `Cc1cccc(C(=O)N(C(C)C)C(C)C)c1`, the growth inhibition was -50.8%.

A short description of a further assay: NCI Yeast Anticancer Drug Screen. Data for the bub3 strain (AID 167). The following applies: S. cerevisiae bub3 mutant strain, at 50.0 µM, hits give high values. In outline: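 Yeast carrying a defined mutation is treated with each compound, and growth is compared with that of vehicle-exposed cells to give inhibition.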
For the compound `C=CC[N+](C)(C)C`, the growth inhibition is 14.2%.
The same measure, in the same setting: with `C/C(=N\NC(=O)c1ccccc1N)c1ccccc1O` the figure was 26.1%; with `O=C(NCCNC(=O)c1ccc(Cl)cc1Cl)c1ccc(Cl)cc1Cl`, -1.25%; with `CCOC(=O)CCCC(=O)OCC`, 22.8%.
Same read-out and setting: with `Cc1ccccc1C1N=C2Oc3ccccc3C=C2C(=O)N1` (stereo unspecified) the figure was -17.4%.
Still for that read-out and setting: as for `O=C(O)C(O)c1ccccc1` (stereo unspecified), the figure is 11.3%; as for `CN(C)/N=C/c1ccccc1O`, -21.6%.
Take `O=c1cc2oc3cc(O)c(O)cc3c(-c3ccccc3O)c-2cc1O`: the growth inhibition was 41%.
Regarding `Oc1ccccc1O`, the growth inhibition was -1.6%.
On to `Cc1ccc(C(O)C2CC2)cc1` (stereo unspecified), for which the growth inhibition is -21.6%.
On to `CSC[C@H](NC(=O)COc1cccc2cnccc12)C(=O)NC(Cc1ccccc1)C(O)C(=O)N1CSC[C@H]1C(=O)NC(C)(C)C` (stereo partly specified), for which the growth inhibition is 2.3%.
For the compound `Cc1ccc(C)n1-c1ccsc1C(=O)NNC(=O)C(Cl)Cl`, the growth inhibition was 21.7%.
`O=S(=O)(O)c1ccc(O)c2ccccc12`: the growth inhibition is 11.7%.
The same measure, in the same setting: with `Cc1cc(C)c(CC(=O)O)c(C)c1` the figure was 4.3%; with `CC1Cc2ccccc2O1` (stereo unspecified), 2.9%.
Regarding `O=[N+]([O-])c1ccccc1N=Nc1ccc(O)cc1O`, the growth inhibition is 10.7%.
As to `CC(=O)c1ccc(C)c(N)c1`, the growth inhibition is -2.15%.
The same measure, in the same setting: as for `CCCCNC(=O)C(=O)NCCCC`, the figure is 7%; as for `CCOC(=O)c1[nH]c(C)c(C(=O)O)c1C`, -23.8%.
Still for that read-out and setting: with `Cn1cnc2nc(Cl)nc(Cl)c21` the figure was 27.1%; with `CC(=O)c1ccc2c(ccc3ccccc32)c1`, -5.4%; with `O=c1[nH][nH]c(=O)c2cc([N+](=O)[O-])ccc12`, -15%.
Turning to `C=C1CC/C=C(\C)C(=O)C[C@@H]2[C@@H]1CC2(C)C`, the growth inhibition is 15.3%.
Still for that read-out and setting: with `COS(=O)(=O)c1ccc(Br)cc1` the figure was 0.6%.
As to `S=c1sc2ccccc2n1CN1CCCCC1`, the growth inhibition is 25.3%.
`O=c1[nH]nc(SC2CCCCC2)c(=O)[nH]1`: the growth inhibition was 4.85%.
As to `O=c1cc(-c2ccccc2)oc2c1ccc1ccccc12`, the growth inhibition is 52.5%.
The same measure, in the same setting: as for `COc1cc(C2NC(=O)C(C#N)=C(Nc3cccc(C)c3)S2)ccc1O` (stereo unspecified), the figure is -6.15%; as for `CCCCNC1(C#N)CCN(Cc2ccccc2)CC1`, -1.25%.
On the same count and under the same terms, as for `O=C(Cc1nc2ccc([N+](=O)[O-])cc2nc1CC(=O)c1cccnc1)c1cccnc1`, the figure is -3.85%; as for `O=C1C=C(O)C(=O)C=C1O`, -2.35%; as for `O=C(CS)Nc1ccc2ccccc2c1`, -7.85%.
As for `COC(=O)c1[nH]c(=O)c(C#N)c(C(=O)OC)c1C(=O)c1ccccc1`, the growth inhibition is -25.1%.
Turning to `CCCC(C)OCC(=O)O` (stereo unspecified), the growth inhibition was -1.25%.
`CN(C)c1ccc2nc3ccc(=N)cc-3sc2c1`: the growth inhibition is -15.2%.
In the case of `CCOC(=O)C(CCC(C)C)C(=O)OCC`, the growth inhibition was 4.6%.
For `COC(=O)/C=C1\Sc2cc(F)ccc2NC1=O`, the growth inhibition was -8.5%.
As for `Cc1cccc(C(=O)N(C(C)C)C(C)C)c1`, the growth inhibition was 26.2%.
